High-throughput results: PubChem, The Scripps Research Institute Molecular Screening Center
hgDAF12 agonist = hgDAF-12 agonism, primary luciferase screen | activation, % at 6.8 µM | HEK293 GAL4-hgDAF12 UAS-luciferase reporter, agonist luminescence; normalized to butyrate control | 370,000 compounds, 1.8% hits;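 active = activation above a cutoff set at the mean of all screened compounds plus 3 SD, cut at about 10% in these data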;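 note: 0% = DMSO wells and 100% = sodium butyrate wells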
hcDAF-12 act = activates DAF-12 receptor from parasite H. contortus; HEK293 hcDAF-12 lit1-tk-luc reporter, luminescence; 0% DMSO, 100% Δ7-dafachronic acid; 370,000 compounds, 1.4% hits; activation, % at 6.8 µM;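 active = activation above the mean of all tested compounds plus 3 SD, cut at about 5.5% in these data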;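 note: 100% = response to 3 µM Δ7-dafachronic acid high control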
DAX1 inh-1 = NR0B1 (DAX1) inhibition; inhibition, % at 6.75 µM; AID 504766; HEK293 Gal4-DAX1 luciferase reporter, luminescence; P51843; 340,000 compounds, 0.99% hits;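 active = inhibition above the mean over all tested compounds plus 3 SD, cut at about 4.2% in these data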;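 note: 0% = DAX1-transfected cells with DMSO and 100% = empty-vector control cells with DMSO; inhibition shows as a rise in luminescence from relieved DAX1 repression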
Target sequence (P51843 207-470 limits assumed): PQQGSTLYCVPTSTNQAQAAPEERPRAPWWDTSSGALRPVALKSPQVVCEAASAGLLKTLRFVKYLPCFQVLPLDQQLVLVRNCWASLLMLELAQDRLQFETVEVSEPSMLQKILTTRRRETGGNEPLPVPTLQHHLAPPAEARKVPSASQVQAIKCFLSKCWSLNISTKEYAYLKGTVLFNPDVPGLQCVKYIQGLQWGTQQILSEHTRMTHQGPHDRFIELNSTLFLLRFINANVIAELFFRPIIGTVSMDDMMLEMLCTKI
ssDAF12 agonist = activates DAF-12 receptor from parasite S. stercoralis | HEK293 ssDAF-12/GRIP1 lit1-tk-luc reporter, luminescence; % of 3 µM dafachronic acid response | 370,000 compounds, 1% hits | activation, % at 6.8 µM;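 active = activation above the mean over all tested compounds plus 3 SD, cut at about 0.9% in these data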;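 note: 0% = DMSO-only wells and 100% = 3 µM delta7-dafachronic acid wells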
DAX1 inh-2 = blocks DAX1 repression of SF-1 activated StAR promoter; HEK293T StAR-luciferase reporter, SF-1/DAX-1 repression relief; inhibition, % at 6.8 µM; 370,000 compounds, 1.1% hits; AID 652010;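 active = inhibition above the mean over all tested compounds plus 3 SD, cut at about 3.6% in these data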;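 note: 0% = DAX-1 cells with DMSO and 100% = cells lacking DAX-1 with DMSO; higher inhibition means more luminescence from relief of DAX-1 repression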
Starred values were filed as active, the others as inactive; · = no result shown. Sampled rows, rich in hits. Any-hit rate of the full collection: about 4.1%.

SMILES	hgDAF12 agonist	hcDAF-12 act	DAX1 inh-1	ssDAF12 agonist	DAX1 inh-2
Cc1nc(Cn2c3ccc(NC(=S)NC4CCCCC4)cc3c(=O)n2C)cs1	-3.9	-1.9	·	-1.4	-1.8
COc1cc(NC(=O)C2C3CCC(O3)C2C(=O)O)cc(OC)c1 (stereo not drawn)	-1.3	-0.9	-0.7	-0.3	1.0
Cc1nc2ccc(C(=O)Nc3ccccc3Cl)cc2s1	10.7*	0.7	3.1	-0.9	2.1
COc1ccc(C2CC(=O)C(c3ccc(Br)cc3)=CN2Cc2ccccc2)cc1 (stereo not drawn)	3.6	-1.1	·	-0.5	-0.6
Cc1ccc(Nc2ccccc2)cc1	0.7	-0.3	-0.4	-0.8	0.8
COc1cccc(CNC(=O)c2cccc(NC(=O)C3=C(C)OCCS3)c2)c1	-4.2	-0.2	-1.3	-1.5	-0.6
CCC(C)(C(=O)Nc1ccccc1C)N(C(=O)CNC(C)=O)c1ccccc1C (stereo not drawn)	-1.7	0.3	-1.1	-1.7	0.6
Cn1c(/C(C#N)=C/c2ccc(O)cc2)nc2ccccc21	7.5	0.0	5.5*	1.2*	0.8
COc1ccc(N2CCN(CCCNC(=O)COc3ccc(F)cc3)CC2)cc1	8.1	-2.3	·	-1.2	-0.5
COc1ccc2cc(-c3cn(C(=O)N(c4ccccc4)c4ccccc4)nn3)ccc2c1	1.0	1.6	·	-0.9	·
Cc1nc(NC(=O)c2ccccc2)nc2cc3c(cc12)OCO3	11.8*	1.9	1.3	0.5	2.2
COCc1cc(N2CCN(C(=O)OC(C)(C)C)C[C@@H]2C)ccc1Br	-1.3	-2.4	·	-0.7	-1.1
Cc1cccc(C(=O)OCC(=O)N2CCCCCC2)c1O	1.8	4.5	4.5*	0.0	1.9
Cc1ccc(S(=O)(=O)CCC(=O)Nc2cccc([N+](=O)[O-])c2)cc1	2.3	0.3	7.3*	-1.2	0.1
CC(C)(C)C(=O)c1c(N)[nH]c(C(=O)c2ccccc2)c1-c1ccccc1	0.2	-1.0	·	-0.9	0.4
COc1ccc(C2=NCCn3nc4cc([N+](=O)[O-])ccc4c32)cc1	1.1	5.8*	-0.6	-0.8	0.8
CCN1CCN(CCCNC(=O)c2cc3c(=O)oc4ccc(C)cc4c3s2)CC1	1.1	2.0	2.4	-0.7	0.3
N/C(=N\OC(=O)c1ccccc1Br)c1ccc([N+](=O)[O-])cc1	3.6	6.1*	2.7	-0.4	0.9
O=C(CSc1nc2[nH]ncc2c(=O)[nH]1)Nc1nccs1	-1.4	1.8	·	7.5*	0.1
Cc1ccc(S(=O)(=O)NCCC(=O)OCC(=O)NCCc2ccccc2)cc1C	-2.5	-2.4	2.7	-1.1	0.3
O=C1C=C(c2ccc3[nH]ccc3c2)CCC1	8.6	2.3	1.5	-0.8	1.3
O=C(Nc1ccc2c(c1)C(=O)OC2)c1ccc(Cl)cc1Cl	1.5	5.6*	-0.8	-1.1	0.5
Cc1cccc(NC(=O)Nc2nc3ncccn3c2-c2ccccc2)c1	1.3	-3.1	·	-0.4	-1.9
O=C(/C=C/c1ccc2c(c1)OCCO2)c1ccccc1	11.1*	3.6	·	-0.5	0.6
CN1CCN(c2ccc(Cl)cc2NC(=O)/C=C/c2ccc(F)cc2)CC1	-1.5	0.0	5.7*	-1.6	-0.1
SMILES	hgDAF12 agonist	hcDAF-12 act	DAX1 inh-1	ssDAF12 agonist	DAX1 inh-2
CSc1ccccc1OCc1cc(C(=O)NCc2ccc(C)s2)no1	1.5	1.3	0.2	-1.1	0.1
Oc1[nH]c2ccccc2c1N=Nc1c(F)c(F)c(Cl)c(F)c1F	0.0	1.4	0.9	-1.0	0.6
O=C(c1cccs1)n1ccc2ccc(-c3ccc4ccn(Cc5ccccc5)c4c3)cc21	0.1	-0.3	·	0.9	2.2
CCCCNC(=O)C[C@H]1C[C@@]2(C(=O)OC)C(=C[C@H](COCc3ccccc3)O[C@@H]2C)N(CCC2=CCCCC2)C1=O	-0.1	1.5	·	-1.3	0.6
Cc1ccccc1NC(=O)c1c(F)c(F)c(F)c(F)c1F	1.9	0.9	0.3	-1.1	0.8
COc1ccc2c(=O)c(Oc3ccc(C(=O)O)cc3)c(C(F)(F)F)oc2c1	10.3	3.5	-2.3	0.9*	4.2*
CCN1CCN(C(=O)c2ccc(Cl)c(S(=O)(=O)N(C)c3ccccc3)c2)CC1	-0.6	-0.4	6.0*	-0.8	0.3
COc1cccc(NC(=O)c2ccccc2F)c1	10.7*	2.5	2.1	-0.7	2.2
COc1cc(O)c(C(CC(=O)N2CCCC(C)C2)c2ccccc2)c(OC)c1 (stereo not drawn)	2.2	1.1	·	-1.3	·
N#CC1=C(N)Nc2nc3ccccc3n2C1c1ccc(F)cc1 (stereo not drawn)	-1.7	-2.1	-0.8	1.3*	-0.9
COc1ccccc1NC(=O)COC(=O)Cc1c[nH]c2ccccc12	1.4	6.3*	0.2	0.3	1.2
Nc1[nH]c(C(=O)c2ccccc2)c(-c2cccnc2)c1C(=O)NCCc1c[nH]c2ccccc12	2.4	2.9	·	-1.2	·
CS(=O)(=O)N1CCCCC1c1cc(C(=O)Nc2cccc(C#N)c2)no1 (stereo not drawn)	4.0	-2.2	·	-0.7	2.0
Cn1c2ccc(Br)cc2c2nnc(SCC(=O)O)nc21	3.4	5.7*	0.9	0.6	-0.2
Cc1[nH]nc(N)c1N=Nc1ccc(Br)cc1	5.5	0.7	·	-1.2	0.6
OC1CCN(Cc2ccc(OCc3ccccc3)cc2)CC1	11.3*	6.3*	2.2	-0.2	1.6
CCN1Cc2nnn(Cc3ccccc3)c2-c2ccccc2S1(=O)=O	1.7	-2.0	·	-1.5	0.5
Cc1onc(-c2c(F)cccc2Cl)c1C(=O)NC1CC1	-0.4	1.4	0.1	-0.7	0.5
O=c1/c(=C/c2ccccn2)sc2nc3ccccc3n12	8.7	5.3	4.1	1.3*	2.5
Cc1c(C(=O)NNc2c(Cl)cccc2Cl)n(C)oc1=O	-1.7	-1.5	6.2*	-1.2	0.5
CCOCCCNC(=O)c1ccc2c(c1)N=C(CC)c1cc(Br)ccc1S2	-7.2	-1.1	-2.0	-0.5	4.2*
c1ccc(-c2noc(-c3ccncc3)n2)nc1	8.4	2.7	0.9	-0.7	3.8*
CCCNCc1nnc(-c2ccccc2Cl)o1	3.0	-1.4	1.4	-1.4	0.1
Cn1c(-c2ccccc2F)cc2onc(-c3ccccc3)c2c1=O	12.3*	4.3	5.5*	-0.1	5.0*
O=C(NCCc1ccccc1)c1cccc(NC(=O)C2CCC2)c1	10.2	1.6	0.1	-0.3	3.2
COC(=O)c1cc(NC(=O)/C=C/c2ccccc2)ccc1O	11.4*	0.7	·	-1.2	0.9
CSc1nc2ccc(NC(=O)CS(=O)(=O)c3ccccc3)cc2s1	10.5*	0.7	2.9	0.2	1.8
Cc1ccc(-n2nc(CC#N)c(C#N)c2N)cc1Cl	-0.9	4.5	0.1	1.3*	0.0
OC1CCN(c2c3c(nc4cc(-c5cccc(F)c5)nn24)CCCC3)CC1	2.4	-3.3	-0.1	-1.5	-0.1
